Experiments:
Assay in all cases: log2 ratio of Biotin-Ahx-Ub-VS probe labelling (fragment/DMSO); higher = less target engagement (more negative = stronger competition), active = hit call of the paper (q ≤ 0.05, log2 ratio ≤ -1)
Conditions in all cases: compound concentration: 200 uM; treatment time: 3 h
USP42 = target: T1, USP42 (UniProt Q9H9J4)
T1 sequence (whole entry): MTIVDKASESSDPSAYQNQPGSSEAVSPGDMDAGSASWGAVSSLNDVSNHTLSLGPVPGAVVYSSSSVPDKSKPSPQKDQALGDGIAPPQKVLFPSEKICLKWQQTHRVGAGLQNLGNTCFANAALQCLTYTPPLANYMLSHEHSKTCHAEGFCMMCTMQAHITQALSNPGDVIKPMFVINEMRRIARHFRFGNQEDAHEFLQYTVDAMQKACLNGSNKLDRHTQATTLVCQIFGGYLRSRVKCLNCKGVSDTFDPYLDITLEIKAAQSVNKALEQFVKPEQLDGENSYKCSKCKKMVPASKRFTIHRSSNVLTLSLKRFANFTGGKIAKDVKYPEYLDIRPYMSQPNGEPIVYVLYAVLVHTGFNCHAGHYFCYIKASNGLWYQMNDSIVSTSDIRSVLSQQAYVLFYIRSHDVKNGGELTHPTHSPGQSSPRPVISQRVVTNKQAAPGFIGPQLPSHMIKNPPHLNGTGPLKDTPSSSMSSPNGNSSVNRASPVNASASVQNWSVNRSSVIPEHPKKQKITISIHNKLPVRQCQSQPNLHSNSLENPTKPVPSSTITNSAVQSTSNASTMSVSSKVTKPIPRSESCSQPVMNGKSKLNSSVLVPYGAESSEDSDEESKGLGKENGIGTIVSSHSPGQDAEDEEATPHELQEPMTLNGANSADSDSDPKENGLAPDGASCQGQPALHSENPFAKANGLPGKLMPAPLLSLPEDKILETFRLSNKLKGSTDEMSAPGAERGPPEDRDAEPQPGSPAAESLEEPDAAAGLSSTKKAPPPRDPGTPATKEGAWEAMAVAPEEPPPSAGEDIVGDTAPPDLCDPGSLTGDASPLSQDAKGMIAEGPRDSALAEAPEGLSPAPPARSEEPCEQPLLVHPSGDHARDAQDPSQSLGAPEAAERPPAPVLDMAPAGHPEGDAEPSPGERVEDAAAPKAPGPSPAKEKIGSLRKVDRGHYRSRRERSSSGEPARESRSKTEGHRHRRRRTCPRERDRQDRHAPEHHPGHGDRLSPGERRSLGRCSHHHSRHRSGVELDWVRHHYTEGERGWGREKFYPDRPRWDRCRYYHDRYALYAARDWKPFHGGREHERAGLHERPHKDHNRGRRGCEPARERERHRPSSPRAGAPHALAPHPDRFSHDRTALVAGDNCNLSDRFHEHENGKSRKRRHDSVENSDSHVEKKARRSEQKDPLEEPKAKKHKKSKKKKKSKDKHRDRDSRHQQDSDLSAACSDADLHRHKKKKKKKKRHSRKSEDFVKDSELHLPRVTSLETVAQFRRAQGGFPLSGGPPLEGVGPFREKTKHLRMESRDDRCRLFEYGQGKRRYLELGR
Procedure, shortened: (§1)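 Labelled DUBs from HEK293T lysate were NeutrAvidin-enriched, digested with LysC and trypsin, and run by diaPASEF LC-MS/MS. Before that, each 495 µg sample in Tris/CHAPS/IGEPAL buffer with protease inhibitors was treated in triplicate with fragment at 200 µM or vehicle for 3 h, then with Biotin-Ahx-Ub-VS at 0.5 µM final for 1 h. Values are average log2 ratios of fragment over vehicle by unpaired t-test, based on global-median-normalised Spectronaut label-free quantities from proteins with ≥2 unique peptides.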

USP46 = USP46 (UniProt P62068)
Chain of USP46 (P62068 whole entry): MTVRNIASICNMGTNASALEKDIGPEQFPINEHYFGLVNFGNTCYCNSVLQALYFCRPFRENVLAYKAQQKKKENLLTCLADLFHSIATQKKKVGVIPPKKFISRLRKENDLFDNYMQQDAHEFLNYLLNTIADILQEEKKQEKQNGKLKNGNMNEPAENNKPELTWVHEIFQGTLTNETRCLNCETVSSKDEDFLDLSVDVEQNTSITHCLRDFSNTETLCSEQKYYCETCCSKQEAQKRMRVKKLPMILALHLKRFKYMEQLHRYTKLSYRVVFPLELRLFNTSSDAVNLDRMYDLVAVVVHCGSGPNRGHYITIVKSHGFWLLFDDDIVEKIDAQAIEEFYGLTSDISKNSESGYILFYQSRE
Procedure, shortened: as §1

USP47 = target: T2, USP47 (UniProt Q96K76)
T2 sequence (whole entry): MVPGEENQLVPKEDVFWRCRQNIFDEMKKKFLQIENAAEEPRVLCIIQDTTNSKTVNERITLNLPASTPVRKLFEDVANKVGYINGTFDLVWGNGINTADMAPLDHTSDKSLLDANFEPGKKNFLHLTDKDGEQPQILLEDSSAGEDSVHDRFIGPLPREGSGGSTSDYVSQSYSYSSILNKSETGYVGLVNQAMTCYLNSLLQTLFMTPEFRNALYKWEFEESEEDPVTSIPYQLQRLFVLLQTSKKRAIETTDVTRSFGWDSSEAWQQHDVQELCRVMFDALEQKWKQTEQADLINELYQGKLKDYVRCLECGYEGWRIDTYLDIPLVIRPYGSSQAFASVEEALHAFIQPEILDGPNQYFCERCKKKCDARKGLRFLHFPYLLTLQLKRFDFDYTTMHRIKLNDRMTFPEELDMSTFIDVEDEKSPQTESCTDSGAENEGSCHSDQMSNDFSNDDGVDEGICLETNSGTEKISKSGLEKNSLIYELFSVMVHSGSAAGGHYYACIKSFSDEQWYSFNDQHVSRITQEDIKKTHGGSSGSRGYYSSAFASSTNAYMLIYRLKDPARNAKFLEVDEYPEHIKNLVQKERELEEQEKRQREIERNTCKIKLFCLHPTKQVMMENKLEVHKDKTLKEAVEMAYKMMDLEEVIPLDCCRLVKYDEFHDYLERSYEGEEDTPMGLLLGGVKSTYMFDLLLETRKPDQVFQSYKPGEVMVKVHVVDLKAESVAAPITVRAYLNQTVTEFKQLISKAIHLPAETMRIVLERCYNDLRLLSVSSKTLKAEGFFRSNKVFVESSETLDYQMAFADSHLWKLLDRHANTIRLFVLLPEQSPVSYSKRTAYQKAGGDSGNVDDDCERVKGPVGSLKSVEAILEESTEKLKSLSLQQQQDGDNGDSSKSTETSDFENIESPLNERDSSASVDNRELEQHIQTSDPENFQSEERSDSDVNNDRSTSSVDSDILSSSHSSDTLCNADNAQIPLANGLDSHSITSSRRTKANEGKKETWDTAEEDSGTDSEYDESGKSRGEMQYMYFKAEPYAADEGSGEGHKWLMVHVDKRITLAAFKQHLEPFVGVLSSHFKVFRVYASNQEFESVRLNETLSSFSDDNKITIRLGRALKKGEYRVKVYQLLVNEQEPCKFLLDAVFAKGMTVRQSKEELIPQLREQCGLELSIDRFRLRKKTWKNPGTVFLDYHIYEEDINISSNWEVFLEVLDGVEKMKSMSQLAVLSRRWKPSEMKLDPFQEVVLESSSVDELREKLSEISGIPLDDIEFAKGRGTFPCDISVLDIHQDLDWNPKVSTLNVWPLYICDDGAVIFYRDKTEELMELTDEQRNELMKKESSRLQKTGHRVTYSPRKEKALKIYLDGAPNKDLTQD
Procedure, shortened: as §1

USP48 = target: T3, USP48 (UniProt Q86UV5)
T3 sequence (whole entry): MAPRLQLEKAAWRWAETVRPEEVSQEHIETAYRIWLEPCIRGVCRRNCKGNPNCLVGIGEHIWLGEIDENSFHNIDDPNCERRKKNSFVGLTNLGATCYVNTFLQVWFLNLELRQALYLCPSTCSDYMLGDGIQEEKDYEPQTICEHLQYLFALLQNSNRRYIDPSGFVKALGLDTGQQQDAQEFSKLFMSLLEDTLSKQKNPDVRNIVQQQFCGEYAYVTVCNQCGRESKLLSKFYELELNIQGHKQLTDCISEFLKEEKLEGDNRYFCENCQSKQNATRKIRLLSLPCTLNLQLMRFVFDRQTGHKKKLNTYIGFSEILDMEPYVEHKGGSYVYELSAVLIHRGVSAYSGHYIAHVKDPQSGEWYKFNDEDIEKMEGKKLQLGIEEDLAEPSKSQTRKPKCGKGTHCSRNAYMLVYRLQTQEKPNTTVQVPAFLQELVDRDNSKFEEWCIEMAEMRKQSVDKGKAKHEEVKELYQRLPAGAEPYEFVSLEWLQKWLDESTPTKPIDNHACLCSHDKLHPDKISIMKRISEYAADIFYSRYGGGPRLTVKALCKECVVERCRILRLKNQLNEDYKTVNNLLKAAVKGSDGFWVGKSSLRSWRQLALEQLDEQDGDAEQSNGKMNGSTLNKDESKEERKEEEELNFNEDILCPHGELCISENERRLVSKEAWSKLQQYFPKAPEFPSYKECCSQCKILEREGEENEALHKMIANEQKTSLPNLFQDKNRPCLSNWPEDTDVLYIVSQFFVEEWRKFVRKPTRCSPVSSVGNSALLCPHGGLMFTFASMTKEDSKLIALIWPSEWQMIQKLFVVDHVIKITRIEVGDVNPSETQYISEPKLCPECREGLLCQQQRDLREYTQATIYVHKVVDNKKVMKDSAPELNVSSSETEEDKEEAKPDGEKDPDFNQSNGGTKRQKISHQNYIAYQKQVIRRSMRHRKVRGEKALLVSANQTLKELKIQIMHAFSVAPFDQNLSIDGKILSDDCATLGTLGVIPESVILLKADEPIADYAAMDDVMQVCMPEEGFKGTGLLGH
Procedure, shortened: as §1

USP5 = target: T4, USP5 (UniProt P45974)
T4 sequence (whole entry): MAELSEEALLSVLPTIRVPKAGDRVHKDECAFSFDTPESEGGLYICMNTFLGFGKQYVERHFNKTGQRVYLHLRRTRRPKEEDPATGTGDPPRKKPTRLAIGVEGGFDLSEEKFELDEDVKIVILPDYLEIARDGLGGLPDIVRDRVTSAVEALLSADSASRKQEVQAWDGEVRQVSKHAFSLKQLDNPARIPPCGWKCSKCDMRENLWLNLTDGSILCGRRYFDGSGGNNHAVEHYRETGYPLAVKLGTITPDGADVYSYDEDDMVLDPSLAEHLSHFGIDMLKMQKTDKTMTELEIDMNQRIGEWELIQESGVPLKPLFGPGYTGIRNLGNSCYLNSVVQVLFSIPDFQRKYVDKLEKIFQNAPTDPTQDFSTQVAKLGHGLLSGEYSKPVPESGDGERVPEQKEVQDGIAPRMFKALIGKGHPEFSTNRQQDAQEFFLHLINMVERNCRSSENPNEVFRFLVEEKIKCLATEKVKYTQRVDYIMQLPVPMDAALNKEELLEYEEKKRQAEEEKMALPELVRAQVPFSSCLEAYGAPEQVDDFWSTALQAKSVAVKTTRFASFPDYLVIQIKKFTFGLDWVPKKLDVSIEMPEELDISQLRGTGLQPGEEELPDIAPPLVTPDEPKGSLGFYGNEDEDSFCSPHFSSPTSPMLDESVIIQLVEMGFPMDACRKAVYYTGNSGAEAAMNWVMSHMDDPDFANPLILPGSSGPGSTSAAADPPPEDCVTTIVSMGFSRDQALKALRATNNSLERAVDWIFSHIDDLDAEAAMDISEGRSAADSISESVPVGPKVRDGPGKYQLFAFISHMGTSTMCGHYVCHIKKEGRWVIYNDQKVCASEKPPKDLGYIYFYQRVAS
Procedure, shortened: as §1

USP54 = USP54 (UniProt Q70EL1)
Chain of USP54 (Q70EL1 whole entry): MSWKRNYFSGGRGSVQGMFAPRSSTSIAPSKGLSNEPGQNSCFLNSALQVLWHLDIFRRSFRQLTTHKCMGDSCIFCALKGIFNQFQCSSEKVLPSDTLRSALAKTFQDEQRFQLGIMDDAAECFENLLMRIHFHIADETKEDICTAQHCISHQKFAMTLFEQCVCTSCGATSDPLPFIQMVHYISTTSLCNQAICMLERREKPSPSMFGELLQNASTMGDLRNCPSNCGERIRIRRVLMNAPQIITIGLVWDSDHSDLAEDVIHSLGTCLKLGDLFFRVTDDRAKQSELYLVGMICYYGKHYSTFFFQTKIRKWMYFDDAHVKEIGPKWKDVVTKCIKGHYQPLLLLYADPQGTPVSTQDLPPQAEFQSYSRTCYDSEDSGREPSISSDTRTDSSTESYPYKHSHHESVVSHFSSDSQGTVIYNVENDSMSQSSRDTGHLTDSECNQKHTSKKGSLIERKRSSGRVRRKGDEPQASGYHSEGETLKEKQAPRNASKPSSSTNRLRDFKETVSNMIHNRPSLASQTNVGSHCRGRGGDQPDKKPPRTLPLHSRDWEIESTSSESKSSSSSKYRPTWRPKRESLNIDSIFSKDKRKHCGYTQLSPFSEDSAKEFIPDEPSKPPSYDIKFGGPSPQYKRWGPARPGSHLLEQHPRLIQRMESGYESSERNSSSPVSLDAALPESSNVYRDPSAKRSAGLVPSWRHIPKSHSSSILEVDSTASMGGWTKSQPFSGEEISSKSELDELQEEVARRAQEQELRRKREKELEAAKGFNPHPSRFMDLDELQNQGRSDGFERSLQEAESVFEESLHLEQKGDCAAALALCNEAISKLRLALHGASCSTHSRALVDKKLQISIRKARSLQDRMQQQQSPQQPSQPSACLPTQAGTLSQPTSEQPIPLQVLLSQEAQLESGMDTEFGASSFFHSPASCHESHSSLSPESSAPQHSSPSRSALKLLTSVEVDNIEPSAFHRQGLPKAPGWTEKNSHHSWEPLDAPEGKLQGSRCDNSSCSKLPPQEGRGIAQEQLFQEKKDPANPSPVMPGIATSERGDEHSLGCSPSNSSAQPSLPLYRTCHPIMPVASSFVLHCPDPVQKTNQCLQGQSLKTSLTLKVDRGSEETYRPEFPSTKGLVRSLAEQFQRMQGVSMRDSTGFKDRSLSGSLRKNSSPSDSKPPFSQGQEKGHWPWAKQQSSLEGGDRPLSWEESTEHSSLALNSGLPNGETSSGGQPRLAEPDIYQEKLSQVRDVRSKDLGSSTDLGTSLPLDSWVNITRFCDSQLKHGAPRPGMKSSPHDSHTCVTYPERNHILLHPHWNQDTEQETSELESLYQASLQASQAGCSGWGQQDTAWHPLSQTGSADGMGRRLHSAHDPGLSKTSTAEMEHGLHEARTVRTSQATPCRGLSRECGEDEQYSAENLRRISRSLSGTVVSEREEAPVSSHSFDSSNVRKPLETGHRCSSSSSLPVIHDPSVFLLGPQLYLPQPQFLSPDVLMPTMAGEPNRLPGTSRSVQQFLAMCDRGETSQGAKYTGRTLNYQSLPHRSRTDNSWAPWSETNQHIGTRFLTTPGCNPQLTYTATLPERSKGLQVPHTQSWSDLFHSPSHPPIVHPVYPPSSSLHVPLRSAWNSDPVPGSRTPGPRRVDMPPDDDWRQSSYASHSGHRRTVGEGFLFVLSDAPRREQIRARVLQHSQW
Procedure, shortened: as §1

USP7 = USP7 (UniProt Q93009)
Chain of USP7 (Q93009 whole entry, looked up): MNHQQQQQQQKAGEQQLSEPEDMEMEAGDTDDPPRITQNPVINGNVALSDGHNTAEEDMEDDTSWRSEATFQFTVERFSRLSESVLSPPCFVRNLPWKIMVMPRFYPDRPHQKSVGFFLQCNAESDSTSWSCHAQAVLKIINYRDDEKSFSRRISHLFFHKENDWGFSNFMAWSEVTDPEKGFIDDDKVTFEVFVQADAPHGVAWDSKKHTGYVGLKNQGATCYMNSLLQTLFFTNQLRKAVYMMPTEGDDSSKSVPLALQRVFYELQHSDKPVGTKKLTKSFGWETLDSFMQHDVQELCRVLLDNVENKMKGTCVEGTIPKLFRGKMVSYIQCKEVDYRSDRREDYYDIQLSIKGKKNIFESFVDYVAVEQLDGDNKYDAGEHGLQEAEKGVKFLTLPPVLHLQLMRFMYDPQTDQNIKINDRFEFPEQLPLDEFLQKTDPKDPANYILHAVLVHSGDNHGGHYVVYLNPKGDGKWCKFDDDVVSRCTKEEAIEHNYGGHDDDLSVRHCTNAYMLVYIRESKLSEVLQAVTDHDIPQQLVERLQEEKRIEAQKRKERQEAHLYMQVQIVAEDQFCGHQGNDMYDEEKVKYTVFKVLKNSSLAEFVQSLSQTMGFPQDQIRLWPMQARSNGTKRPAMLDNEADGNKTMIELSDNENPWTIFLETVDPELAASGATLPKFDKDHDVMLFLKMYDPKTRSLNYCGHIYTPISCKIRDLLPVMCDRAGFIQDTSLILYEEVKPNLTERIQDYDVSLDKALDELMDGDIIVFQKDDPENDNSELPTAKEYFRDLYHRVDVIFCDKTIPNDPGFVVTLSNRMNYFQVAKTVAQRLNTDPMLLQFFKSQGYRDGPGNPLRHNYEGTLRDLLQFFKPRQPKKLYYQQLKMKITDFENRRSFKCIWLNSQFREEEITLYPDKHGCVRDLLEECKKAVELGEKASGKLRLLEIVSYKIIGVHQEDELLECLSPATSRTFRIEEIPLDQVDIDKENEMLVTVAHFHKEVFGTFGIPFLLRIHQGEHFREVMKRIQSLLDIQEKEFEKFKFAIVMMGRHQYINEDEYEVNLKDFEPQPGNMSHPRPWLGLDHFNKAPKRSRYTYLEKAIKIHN
Procedure, shortened: as §1

USP8 = target: T5, USP8 (UniProt P40818)
T5 sequence (whole entry): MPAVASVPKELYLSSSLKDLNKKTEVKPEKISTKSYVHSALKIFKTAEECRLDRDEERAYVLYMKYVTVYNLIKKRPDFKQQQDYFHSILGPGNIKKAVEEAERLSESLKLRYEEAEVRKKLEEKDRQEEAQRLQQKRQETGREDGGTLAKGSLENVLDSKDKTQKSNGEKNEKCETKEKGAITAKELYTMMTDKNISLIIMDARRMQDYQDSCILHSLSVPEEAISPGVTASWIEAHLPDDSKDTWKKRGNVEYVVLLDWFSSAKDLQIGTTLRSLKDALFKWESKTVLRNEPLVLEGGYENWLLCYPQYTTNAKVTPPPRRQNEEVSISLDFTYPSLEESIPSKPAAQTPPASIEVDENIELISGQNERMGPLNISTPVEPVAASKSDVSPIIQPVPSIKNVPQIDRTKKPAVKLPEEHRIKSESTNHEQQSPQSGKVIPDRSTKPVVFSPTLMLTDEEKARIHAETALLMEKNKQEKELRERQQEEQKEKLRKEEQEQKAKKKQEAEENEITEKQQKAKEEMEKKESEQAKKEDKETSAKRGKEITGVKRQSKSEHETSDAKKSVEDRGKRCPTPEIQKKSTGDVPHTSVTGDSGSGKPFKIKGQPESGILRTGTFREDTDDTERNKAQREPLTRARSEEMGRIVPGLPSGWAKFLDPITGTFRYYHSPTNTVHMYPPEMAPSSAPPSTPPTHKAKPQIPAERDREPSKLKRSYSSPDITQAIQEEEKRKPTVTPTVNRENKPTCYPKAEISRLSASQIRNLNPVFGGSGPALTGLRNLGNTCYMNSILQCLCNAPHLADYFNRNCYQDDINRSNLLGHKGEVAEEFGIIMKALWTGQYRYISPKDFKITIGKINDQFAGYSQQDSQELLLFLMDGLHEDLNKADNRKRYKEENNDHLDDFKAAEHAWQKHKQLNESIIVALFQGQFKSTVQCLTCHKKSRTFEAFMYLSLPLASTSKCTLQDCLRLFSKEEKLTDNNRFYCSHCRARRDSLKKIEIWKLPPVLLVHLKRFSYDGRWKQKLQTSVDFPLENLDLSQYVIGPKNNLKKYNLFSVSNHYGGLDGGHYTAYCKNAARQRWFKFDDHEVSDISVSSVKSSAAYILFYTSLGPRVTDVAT
Procedure, shortened: as §1

Measured: log2 ratio of Biotin-Ahx-Ub-VS probe labelling

Cc1ccc(N(C(=O)CCl)C2C=CS(=O)(=O)C2)cc1 (stereo not drawn)
inactive: USP42 0.262 | USP46 -0.055 | USP48 -0.839 | USP5 0.431 | USP54 -0.495 | USP8 0.108
active: USP47 -1.11 | USP7 -1.19

— the supplement of paper PMC11732987, “Enantioselective OTUD7B fragment discovery through chemoproteomics screening and high-throughput optimisation” (Communications Chemistry, 2025)
